# Laboratory results taken from PubChem BioAssay (Tox21).
# Results filed as inconclusive are left out. Values without a mark were called inactive. Calls of active or inactive are those of the source. Calls come from the whole dose curve.
# Assay: qHTS assay to identify small molecule agonists of H2AX - cell viability counter screen (AID 1224847); note: nearly all actives have a fitted effect of over 30% in size; for activity change, negative = cytotoxicity: top concentration of the series differs between compounds
# Details: CHO-K1 viability, CellTiter-Glo luminescence, 3 h; series mostly up to 154 µM; activity change, negative = cytotoxicity: at the top concentration
# Description: National Center for Advancing Translational Sciences [NCATS]
# NIH Chemical Genomics Center [NCGC]
# U.S. Environmental Protection Agency [EPA]
# National Institutes of Environmental Health Sciences [NIEHS]
# National Toxicology Program [NTP]
# U.S. Food and Drug Administration [FDA]
# HTRF phospho-H2AX (Ser139) assay (Cisbio Bioassays, US) enables the quantitative detection of the histone variant H2AX when phosphorylated on serine 139. When double-stranded DNA breaks, either by ionizing radiation or endogenous physiological processes, H2AX becomes phosphorylated at Ser139. This phospho-Ser139 serves as a sensitive biomarker for the detection of such breaks, localizing the site of DNA repair. So, HTRF phospho-H2AX Ser139 is a pertinent assay to study genome stability, the cell cycle, DNA repair, and it serves as a biomarker for cancer, and to understand aging. Wild type CHO-K1 cells were used to identify the inducers of Phospho-H2AX Ser 139 from the Tox21 compound collections. Also cytotoxicity of the Tox21 10K compound library against the CHO-K1 cell line was tested by measuring the cell viability using CellTiter-Glo assay (Promega, Madison, WI).
# Tox21 Assay Protocol Summary:
# The CHO-K1 cells suspended in culture medium containing 10% FBS were dispensed at 1000 cells/ 3 ul/well in 1536-well white wall/solid bottom plates (Greiner Bio-One North America, NC) using a Multidrop Combi (Thermo Fisher Scientific Inc., Waltham, MA). After the assay plates were incubated at 37C overnight, 23 nl of compounds at 15 concentrations (from 5-48 columns) or positive control (from 1 to 4 columns) were transferred to the assay plates using a Pintool station (Wako, San Diego, CA) into each well resulting in a final DMSO concentration of 0.76%. After 3hr incubation at 37C, 3 uL/well CellTiter-Glo luminescent cell viability reagent (Promega Corporation, Madison, WI) was added using a Flying Reagent Dispenser (FRD) (Aurora Discovery, CA). After incubation at room temperature for 30 min, the luminescence intensity was read using a ViewLux plate reader (PerkinElmer, Waltham, MA).
# % is set by controls: 0 for no effect and ±100 for the full control effect; potency is the fitted concentration of half-maximal effect.
Compound,"activity change, negative = cytotoxicity",Potency
CC(C)=CCCC(C)CC=O (stereo not given),-1.89%,
CCC(C)N(C)C(=O)c1cc2ccccc2c(-c2ccccc2Cl)n1 (stereo not given),0.367% [at 70.9 µM],
CC(=O)N(CC(=O)N(C)C)c1ccccc1,-0.659% [at 70.9 µM],
CCOC(=O)CC(C)C,-1.34%,
Cn1c(NCCN(CCO)CCCc2ccc([N+](=O)[O-])cc2)cc(=O)n(C)c1=O,-4.28% [at 70.9 µM],
CC1CCc2cc(F)cc3c(=O)c(C(=O)O)cn1c23 (stereo not given),-2.56% [at 70.9 µM],
COc1ccc2[nH]c(S(=O)Cc3ncc(C)c(OC)c3C)nc2n1 (stereo not given),4.58% [at 70.9 µM],
CCCCCCCCC(CO)CCCCCC (stereo not given),6.86%,
CC(C)(C)C1CCCCC1O (stereo not given),0.176%,
CCCCCCCCCO,-1.49%,
CC(C)c1cccc(C(C)C)c1NC(=O)NS(=O)(=O)c1cc(C(C)(C)O)co1,3.88%,
CC(=O)[C@@]1(O)CC[C@H]2[C@@H]3C[C@H](C)C4=CC(=O)CC[C@]4(C)[C@H]3CC[C@@]21C,-2.56% [at 70.9 µM],
CCOc1ccc2[nH]cc(C(=O)NCc3ccccc3)c(=O)c2n1,-12.3%,
O=S1(=O)c2cccc3cccc(c23)N1CCCN1CCN(c2ccc(F)cc2)CC1,-7.93% [at 70.9 µM],
CC1=CCC(C(C)C)C=C1 (stereo not given),-3.57%,
Cc1c(Cn2ccnc2)c2ccccc2n1CCC(=O)O,1.87% [at 70.9 µM],
Cc1ncsc1CCO,-1.46%,
CCN(CC)C(C)=O,1.7%,
O=C(O)[C@@H]1[C@H]2C[C@H]3c4[nH]c5ccccc5c4CCN3C[C@@H]2CC[C@@H]1O,-0.107% [at 70.9 µM],
CCCCOC(O)CC (stereo not given),1.35%,

Compound,"activity change, negative = cytotoxicity",Potency
NCCCOCCOCCOCCCN,-4.16%,
SC1CCCC1,5.49%,
C=CCCCCCC,1.98%,
COc1ccc(C(C)=O)cc1,-0.304%,
CCCCCCCCCC=O,-0.0376%,
OCCC1CCCCN1 (stereo not given),1.24%,
NC1CCN(c2nc3c(cc2F)c(=O)c(C(=O)O)cn3-c2ccc(F)cc2F)C1 (stereo not given),3.84% [at 70.9 µM],
CC1(C)[C@H]2CC[C@]1(C)[C@H](O)C2,,1600 nM (active)
NC[C@H]1O[C@H](O[C@H]2[C@H](O)[C@@H](O[C@H]3O[C@H](CO)[C@@H](O)[C@H](N)[C@H]3O)[C@H](N)C[C@@H]2N)[C@H](O)[C@@H](O)[C@@H]1O,4.56% [at 14 µM],
CC1(C)CCC(C)(C)c2cc(NC(=O)c3ccc(C(=O)O)cc3)ccc21,7.27% [at 70.9 µM],
CCN(CCO)CCCC(C)Nc1ccnc2cc(Cl)ccc12 (stereo not given),1.55% [at 14 µM],
CN(C)CC/C=C1\c2ccccc2COc2ccccc21,0.206% [at 70.9 µM],
C=C(C)C(=O)OC(C)C,0.509%,
CCOc1nc2cccc(C(=O)O)c2n1Cc1ccc(-c2ccccc2-c2nn[nH]n2)cc1,-2.09% [at 70.9 µM],
CCOC(=O)CC(=O)c1cc(F)c(Cl)nc1Cl,-8.33%,
CC(C)CCCC(C)CCO (stereo not given),0.459%,
CCCC(C)C,-2.53%,
CCCOc1ccc2nc(NC(=O)OC)[nH]c2c1,1.33% [at 70.9 µM],
Cl/C(=C\n1cncn1)c1ccc(Cl)cc1Cl,-3.93% [at 70.9 µM],
Oc1ccc(O)c2c(O)cccc12,-9.08%,
